Drawing on publication PMC7862700, “An all-to-all approach to the identification of sequence-specific readers for epigenetic DNA modifications on cytosine”, this text covers binding signal for eight sequences.

Assay in all cases: DAPPL (digital affinity profiling via proximity ligation, sequencing); 10 mM Tris-HCl pH 7.5, 50 mM NaCl, 1 mM DTT, 4% glycerol, room temperature, 30 min; GST-TFs on glutathione beads, 16-mer random dsDNA library, 0.1% formaldehyde crosslink after washing; high values mean tight binding
What all share (conditions): protein: recombinant; tags: N-terminal GST; dsDNA, one strand shown

One assay addresses T1, ERF (Homo sapiens, UniProt P50548 1-548).
T1 sequence: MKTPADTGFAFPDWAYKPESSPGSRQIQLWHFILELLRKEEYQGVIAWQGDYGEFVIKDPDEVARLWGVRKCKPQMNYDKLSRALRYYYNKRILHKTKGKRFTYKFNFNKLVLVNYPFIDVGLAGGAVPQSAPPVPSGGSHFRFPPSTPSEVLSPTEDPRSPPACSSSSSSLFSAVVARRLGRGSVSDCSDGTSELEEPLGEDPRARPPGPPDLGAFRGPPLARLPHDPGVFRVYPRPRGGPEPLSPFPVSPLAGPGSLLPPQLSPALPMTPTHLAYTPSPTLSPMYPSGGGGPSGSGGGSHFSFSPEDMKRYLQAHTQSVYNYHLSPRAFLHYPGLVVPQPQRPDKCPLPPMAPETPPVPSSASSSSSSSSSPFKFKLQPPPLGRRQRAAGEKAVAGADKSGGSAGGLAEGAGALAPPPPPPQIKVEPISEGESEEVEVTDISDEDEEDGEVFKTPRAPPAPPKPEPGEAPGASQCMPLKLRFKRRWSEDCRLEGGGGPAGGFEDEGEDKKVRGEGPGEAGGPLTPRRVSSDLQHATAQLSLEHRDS
In short, it runs like this: (§1)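 Pools were built from human transcription factors expressed in yeast as GST fusions, captured on glutathione beads and DNA-barcoded, along with a tag-only sample. Incubation with 200 nmole of a 16-mer random double-stranded DNA library lasted 30 min at room temperature in Tris/NaCl/DTT/glycerol buffer, and was followed by washing, 0.1% formaldehyde crosslinking, proximity ligation, PCR amplification and Illumina NextSeq500 sequencing. Binding signal is the quotient of each hexamer's read frequency for a factor and its frequency for the tag-only sample.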

The next assay has as its target T2, ETV3L (Homo sapiens, UniProt Q6ZN32 1-361).
T2 sequence: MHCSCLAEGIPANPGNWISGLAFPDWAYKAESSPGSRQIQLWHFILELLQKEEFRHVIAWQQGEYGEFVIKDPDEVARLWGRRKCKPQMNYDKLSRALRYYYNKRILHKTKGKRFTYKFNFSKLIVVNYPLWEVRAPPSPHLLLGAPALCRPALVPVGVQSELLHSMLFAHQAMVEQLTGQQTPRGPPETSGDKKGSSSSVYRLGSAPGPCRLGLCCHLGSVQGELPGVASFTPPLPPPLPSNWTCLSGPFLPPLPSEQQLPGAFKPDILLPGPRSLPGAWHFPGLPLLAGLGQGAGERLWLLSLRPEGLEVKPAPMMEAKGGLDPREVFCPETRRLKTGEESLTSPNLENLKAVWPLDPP
In short, it runs like this:
as §1

A further assay addresses T3, ETS2 (Homo sapiens, UniProt P15036 1-469).
T3 sequence: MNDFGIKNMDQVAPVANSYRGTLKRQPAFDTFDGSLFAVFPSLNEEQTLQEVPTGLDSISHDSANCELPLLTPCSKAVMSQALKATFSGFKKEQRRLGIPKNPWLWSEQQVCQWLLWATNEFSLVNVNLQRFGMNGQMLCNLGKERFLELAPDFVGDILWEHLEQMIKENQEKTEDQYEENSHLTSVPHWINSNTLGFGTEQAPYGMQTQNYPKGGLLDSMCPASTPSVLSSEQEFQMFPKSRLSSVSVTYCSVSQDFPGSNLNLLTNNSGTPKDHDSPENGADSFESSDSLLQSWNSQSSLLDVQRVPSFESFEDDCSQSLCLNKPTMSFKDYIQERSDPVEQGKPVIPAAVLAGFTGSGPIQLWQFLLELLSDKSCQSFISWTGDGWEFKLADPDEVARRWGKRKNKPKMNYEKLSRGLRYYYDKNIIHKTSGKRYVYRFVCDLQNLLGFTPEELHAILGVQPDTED
In short, it runs like this:
as §1

A further assay has as its target T4, SPDEF (Homo sapiens, UniProt O95238 1-335).
T4 sequence: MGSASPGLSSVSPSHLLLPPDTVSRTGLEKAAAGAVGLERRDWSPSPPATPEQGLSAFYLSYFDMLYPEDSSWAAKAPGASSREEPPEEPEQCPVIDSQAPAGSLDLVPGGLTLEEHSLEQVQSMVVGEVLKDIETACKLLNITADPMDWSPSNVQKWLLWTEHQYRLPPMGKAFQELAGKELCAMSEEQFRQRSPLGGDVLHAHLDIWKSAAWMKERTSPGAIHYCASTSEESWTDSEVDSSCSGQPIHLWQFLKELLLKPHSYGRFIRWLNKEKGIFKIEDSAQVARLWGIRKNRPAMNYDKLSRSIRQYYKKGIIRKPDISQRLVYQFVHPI
In short, it runs like this:
as §1

Another assay has as its target T5, ETV7 (Homo sapiens, UniProt Q9Y603 1-341).
T5 sequence: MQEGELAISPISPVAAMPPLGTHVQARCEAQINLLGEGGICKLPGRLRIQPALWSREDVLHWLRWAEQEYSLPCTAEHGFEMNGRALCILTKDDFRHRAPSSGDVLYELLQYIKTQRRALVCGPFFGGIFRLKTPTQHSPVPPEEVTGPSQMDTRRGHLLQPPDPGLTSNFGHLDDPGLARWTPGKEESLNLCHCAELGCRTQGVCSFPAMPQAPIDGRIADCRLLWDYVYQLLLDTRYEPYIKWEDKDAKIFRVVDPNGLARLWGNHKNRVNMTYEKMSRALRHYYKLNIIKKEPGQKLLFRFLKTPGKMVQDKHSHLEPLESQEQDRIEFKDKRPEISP
In short, it runs like this: as §1

The target in a further assay is T6, ELF5 (Homo sapiens, UniProt Q9UKW6-2 1-255).
T6 sequence: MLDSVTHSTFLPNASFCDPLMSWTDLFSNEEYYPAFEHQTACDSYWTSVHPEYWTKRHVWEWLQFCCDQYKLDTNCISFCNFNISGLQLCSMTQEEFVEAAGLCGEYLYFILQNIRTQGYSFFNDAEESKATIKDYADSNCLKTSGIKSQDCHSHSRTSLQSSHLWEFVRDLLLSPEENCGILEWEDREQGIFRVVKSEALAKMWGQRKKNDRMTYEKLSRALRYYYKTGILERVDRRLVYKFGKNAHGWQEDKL
In short, it runs like this: as §1

The next assay addresses T7, ETV3 (Homo sapiens, UniProt P41162-2 1-143).
T7 sequence: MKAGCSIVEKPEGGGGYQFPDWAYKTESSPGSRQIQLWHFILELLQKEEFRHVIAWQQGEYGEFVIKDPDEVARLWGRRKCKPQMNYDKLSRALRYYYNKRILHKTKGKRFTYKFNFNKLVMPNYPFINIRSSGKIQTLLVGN
In short, it runs like this: as §1

Another assay deals with ETV6 (Homo sapiens, UniProt P41212 1-452). In short, it runs like this: as §1
ETV6, sequence (P41212 whole entry): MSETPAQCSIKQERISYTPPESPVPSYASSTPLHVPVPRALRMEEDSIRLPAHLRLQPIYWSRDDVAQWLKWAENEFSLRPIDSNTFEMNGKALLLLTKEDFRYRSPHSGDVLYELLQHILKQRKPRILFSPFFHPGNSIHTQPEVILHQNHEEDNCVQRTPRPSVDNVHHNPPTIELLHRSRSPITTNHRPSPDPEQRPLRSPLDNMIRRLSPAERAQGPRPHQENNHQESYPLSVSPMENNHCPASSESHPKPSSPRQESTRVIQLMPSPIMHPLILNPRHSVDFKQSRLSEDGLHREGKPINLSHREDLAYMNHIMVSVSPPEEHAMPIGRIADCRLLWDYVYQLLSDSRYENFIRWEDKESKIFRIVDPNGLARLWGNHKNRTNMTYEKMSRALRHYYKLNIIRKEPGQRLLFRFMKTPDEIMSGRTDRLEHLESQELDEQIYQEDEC

For TGATTT, the binding signal with ERF was 1.17 fold enrichment (6-mer frequency, TF over GST control); with ETV3L, 1.29 fold enrichment (6-mer frequency, TF over GST control); with ETS2, 1.28 fold enrichment (6-mer frequency, TF over GST control); with SPDEF, 1.21 fold enrichment (6-mer frequency, TF over GST control); in the assay with ETV7, 1.24 fold enrichment (6-mer frequency, TF over GST control); with ELF5, 1.23 fold enrichment (6-mer frequency, TF over GST control). Also, the binding signal is 1.24 fold enrichment (6-mer frequency, TF over GST control) with ETV3 and 1.23 fold enrichment (6-mer frequency, TF over GST control) with ETV6.
Take CCGATC: the binding signal is 1.17 fold enrichment (6-mer frequency, TF over GST control) with ERF; 1.13 fold enrichment (6-mer frequency, TF over GST control) with ETV3L; 1.18 fold enrichment (6-mer frequency, TF over GST control) with ETS2; 1.22 fold enrichment (6-mer frequency, TF over GST control) in the assay with SPDEF; 1.31 fold enrichment (6-mer frequency, TF over GST control) with ETV7; 1.1 fold enrichment (6-mer frequency, TF over GST control) in the assay with ELF5. Moreover, the binding signal was 1.25 fold enrichment (6-mer frequency, TF over GST control) with ETV3 and 1.17 fold enrichment (6-mer frequency, TF over GST control) with ETV6.
ACTTGT: the binding signal is 1.28 fold enrichment (6-mer frequency, TF over GST control) in the assay with ERF; 1.23 fold enrichment (6-mer frequency, TF over GST control) with ETV3L; 1.36 fold enrichment (6-mer frequency, TF over GST control) with ETS2; 1.22 fold enrichment (6-mer frequency, TF over GST control) in the assay with SPDEF; 1.2 fold enrichment (6-mer frequency, TF over GST control) with ETV7; 1.28 fold enrichment (6-mer frequency, TF over GST control) with ELF5. The binding signal is 1.36 fold enrichment (6-mer frequency, TF over GST control) in the assay with ETV3 and 1.32 fold enrichment (6-mer frequency, TF over GST control) with ETV6.
Turning to CCTTGT, the binding signal in the assay with ERF was 1.29 fold enrichment (6-mer frequency, TF over GST control); in the assay with ETV3L, 1.05 fold enrichment (6-mer frequency, TF over GST control); in the assay with ETS2 it was 1.26 fold enrichment (6-mer frequency, TF over GST control); with SPDEF it was 1.37 fold enrichment (6-mer frequency, TF over GST control); with ETV7, 1.19 fold enrichment (6-mer frequency, TF over GST control); with ELF5 it was 1.52 fold enrichment (6-mer frequency, TF over GST control). Also, the binding signal with ETV3 is 1.31 fold enrichment (6-mer frequency, TF over GST control); with ETV6 it was 1.06 fold enrichment (6-mer frequency, TF over GST control).
For AATGGG, the binding signal in the assay with ERF was 1.16 fold enrichment (6-mer frequency, TF over GST control); with ETV3L, 1.15 fold enrichment (6-mer frequency, TF over GST control); with ETS2 it was 1.19 fold enrichment (6-mer frequency, TF over GST control); with SPDEF it was 1.12 fold enrichment (6-mer frequency, TF over GST control); with ETV7, 1.2 fold enrichment (6-mer frequency, TF over GST control); in the assay with ELF5 it was 1.2 fold enrichment (6-mer frequency, TF over GST control). Besides, the binding signal with ETV3 is 1.19 fold enrichment (6-mer frequency, TF over GST control); with ETV6 it was 1.2 fold enrichment (6-mer frequency, TF over GST control).
Regarding ATCGCT, the binding signal is 1.06 fold enrichment (6-mer frequency, TF over GST control) with ERF; 1.05 fold enrichment (6-mer frequency, TF over GST control) with ETV3L; 1.1 fold enrichment (6-mer frequency, TF over GST control) in the assay with ETS2; 1.04 fold enrichment (6-mer frequency, TF over GST control) in the assay with SPDEF; 1.03 fold enrichment (6-mer frequency, TF over GST control) with ETV7; 1.05 fold enrichment (6-mer frequency, TF over GST control) with ELF5. For the same sequence, the binding signal with ETV3 was 1.05 fold enrichment (6-mer frequency, TF over GST control); with ETV6 it was 1.04 fold enrichment (6-mer frequency, TF over GST control).
Take TGAACC: the binding signal in the assay with ERF is 1.08 fold enrichment (6-mer frequency, TF over GST control); with ETV3L it was 1.2 fold enrichment (6-mer frequency, TF over GST control); with ETS2, 1.24 fold enrichment (6-mer frequency, TF over GST control); with SPDEF it was 1.16 fold enrichment (6-mer frequency, TF over GST control); with ETV7, 1.06 fold enrichment (6-mer frequency, TF over GST control); with ELF5 it was 1.09 fold enrichment (6-mer frequency, TF over GST control). Further, the binding signal was 1.12 fold enrichment (6-mer frequency, TF over GST control) with ETV3 and 1.11 fold enrichment (6-mer frequency, TF over GST control) with ETV6.
For CAACTC, the binding signal with ERF was 1.26 fold enrichment (6-mer frequency, TF over GST control); in the assay with ETV3L it was 1.22 fold enrichment (6-mer frequency, TF over GST control); with ETS2, 1.26 fold enrichment (6-mer frequency, TF over GST control); with SPDEF it was 1.36 fold enrichment (6-mer frequency, TF over GST control); in the assay with ETV7, 1.12 fold enrichment (6-mer frequency, TF over GST control); in the assay with ELF5, 1.16 fold enrichment (6-mer frequency, TF over GST control). The binding signal in the assay with ETV3 was 1.31 fold enrichment (6-mer frequency, TF over GST control); with ETV6 it was 1.29 fold enrichment (6-mer frequency, TF over GST control).
